# Data reported in PMC8384837, “Expanding the binding specificity for RNA recognition by a PUF domain”.
# Residue numbers refer to the chain shown, from its start.
# Key:
# Experiment in all cases: yeast three-hybrid, YBZ-1, SC-Leu-His + 0.5 mM 3-AT, 4 days
# Details in all cases: tags: N-Gal4 AD-HA kept; label: inside an RPR1-promoter hybrid RNA with tandem MS2 sites; ssRNA
# PUM1 PUF domain R5-RCG = PUM1 PUF domain R5-RCG (Homo sapiens, UniProt Q14671 828-1176, C1007R;R1008C;Q1011G)
# In short: (§1)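 Repeat regions from input (SC-Leu) and selection (SC-Leu-His + 0.5 mM 3-AT) plates were PCR-amplified and Illumina-sequenced after four days of growth. The cells were strain YBZ-1 with a LexA–MS2 coat fusion and a HIS3 reporter, co-expressing Pumilio-1 PUF domain libraries and matching RNA elements from a centromeric plasmid. The interaction score is the log change in variant frequency from input to selection, taken in log2 with a pseudocount of 1 for absent variants.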
# PUM1 PUF domain R5-RMM = PUM1 PUF domain R5-RMM (Homo sapiens, UniProt Q14671 828-1176, C1007R;R1008M;Q1011M)
# In short: as §1
# PUM1 PUF domain R8-HWD = PUM1 PUF domain R8-HWD (Homo sapiens, UniProt Q14671 828-1176, N1122H;Y1123W;Q1126D)
# In short: as §1
# PUM1 PUF domain R8-RHS = PUM1 PUF domain R8-RHS (Homo sapiens, UniProt Q14671 828-1176, N1122R;Y1123H;Q1126S)
# In short: as §1
# PUM1 PUF domain R5-NSC = PUM1 PUF domain R5-NSC (Homo sapiens, UniProt Q14671 828-1176, C1007N;R1008S;Q1011C)
# In short: as §1
# PUM1 PUF domain R5-PHL = PUM1 PUF domain R5-PHL (Homo sapiens, UniProt Q14671 828-1176, C1007P;R1008H;Q1011L)
# In short: as §1
# PUM1 PUF domain R4-HNA = PUM1 PUF domain R4-HNA (Homo sapiens, UniProt Q14671 828-1176, N971H;H972N;Q975A)
# In short: as §1
# PUM1 PUF domain R6-KWT = molecular target: T1, PUM1 PUF domain R6-KWT (Homo sapiens, UniProt Q14671 828-1176, N1043K;Y1044W;Q1047T)
# T1 sequence: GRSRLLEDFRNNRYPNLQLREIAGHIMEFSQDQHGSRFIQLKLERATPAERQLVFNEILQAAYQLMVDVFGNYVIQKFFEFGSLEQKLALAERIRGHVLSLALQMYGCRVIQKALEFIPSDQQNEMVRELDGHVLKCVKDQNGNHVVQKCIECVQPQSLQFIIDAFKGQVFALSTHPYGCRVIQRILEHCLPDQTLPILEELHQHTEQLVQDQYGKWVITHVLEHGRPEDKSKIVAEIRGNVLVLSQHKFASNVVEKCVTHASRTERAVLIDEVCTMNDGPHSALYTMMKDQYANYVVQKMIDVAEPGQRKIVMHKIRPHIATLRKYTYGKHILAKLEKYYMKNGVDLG
# In short: as §1
# PUM1 PUF domain R2-CGI = PUM1 PUF domain R2-CGI (Homo sapiens, UniProt Q14671 828-1176, N899C;Y900G;Q903I)
# In short: as §1
# PUM1 PUF domain R6-RYL = molecular target: T2, PUM1 PUF domain R6-RYL (Homo sapiens, UniProt Q14671 828-1176, N1043R;Q1047L)
# T2 sequence: T1 sequence with K216R, W217Y, T220L
# In short: as §1
sequence,measurement,setting,value
GGCUAGAACUAGUGGAUCCCCCGGCGCCCGGCGGCUCGAGCCCGGGUAAGUGUCAAUAGUCUGCAUGCCGCCGGGCGCCAUGCCUGCAGGUCGACUCUAGAAAACAUG,binding signal,PUM1 PUF domain R5-RCG,3 log2 enrichment (interaction score)
same,binding signal,PUM1 PUF domain R5-RMM,2.73 log2 enrichment (interaction score)
GGCUAGAACUAGUGGAUCCCCCGGCGCCCGGCGGCUCGAGCCCGGGUAAGCGUAAAUAGUCUGCAUGCCGCCGGGCGCCAUGCCUGCAGGUCGACUCUAGAAAACAUG,binding signal,PUM1 PUF domain R8-HWD,4.23 log2 enrichment (interaction score)
same,binding signal,PUM1 PUF domain R8-RHS,4.15 log2 enrichment (interaction score)
GGCUAGAACUAGUGGAUCCCCCGGCGCCCGGCGGCUCGAGCCCGGGUAAGUGUUAAUAGUCUGCAUGCCGCCGGGCGCCAUGCCUGCAGGUCGACUCUAGAAAACAUG,binding signal,PUM1 PUF domain R5-RCG,3.29 log2 enrichment (interaction score)
same,binding signal,PUM1 PUF domain R5-NSC,4.07 log2 enrichment (interaction score)
same,binding signal,PUM1 PUF domain R5-PHL,4.46 log2 enrichment (interaction score)
GGCUAGAACUAGUGGAUCCCCCGGCGCCCGGCGGCUCGAGCCCGGGUAAGUGUAUAUAGUCUGCAUGCCGCCGGGCGCCAUGCCUGCAGGUCGACUCUAGAAAACAUG,binding signal,PUM1 PUF domain R4-HNA,4.72 log2 enrichment (interaction score)
GGCUAGAACUAGUGGAUCCCCCGGCGCCCGGCGGCUCGAGCCCGGGUAAGUGCAAAUAGUCUGCAUGCCGCCGGGCGCCAUGCCUGCAGGUCGACUCUAGAAAACAUG,binding signal,PUM1 PUF domain R6-KWT,3.77 log2 enrichment (interaction score)
GGCUAGAACUAGUGGAUCCCCCGGCGCCCGGCGGCUCGAGCCCGGGUAAGUGUACAUAGUCUGCAUGCCGCCGGGCGCCAUGCCUGCAGGUCGACUCUAGAAAACAUG,binding signal,PUM1 PUF domain R4-HNA,2.26 log2 enrichment (interaction score)
GGCUAGAACUAGUGGAUCCCCCGGCGCCCGGCGGCUCGAGCCCGGGUAAGUGUAAAUAGUCUGCAUGCCGCCGGGCGCCAUGCCUGCAGGUCGACUCUAGAAAACAUG,binding signal,PUM1 PUF domain R2-CGI,2.59 log2 enrichment (interaction score)
same,binding signal,PUM1 PUF domain R6-RYL,2.68 log2 enrichment (interaction score)
same,binding signal,PUM1 PUF domain R5-PHL,4.35 log2 enrichment (interaction score)
same,binding signal,PUM1 PUF domain R8-RHS,3.91 log2 enrichment (interaction score)
